High-throughput results (PubChem)
mHTT-CaM PPI inh: mutant huntingtin-calmodulin interaction inhibitors – biochemical, AlphaScreen, primary screen | P42858 | AID 1671202, 2021 | inhibition, % at 15 µM | 190,000 tested, 3.6% active | AlphaScreen His-mHTT/GST-CaM binding, luminescence;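 note: 0% = both proteins with DMSO and 100% = one protein alone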
Pf apPOL block: Pf-apPOL inhibitors, biochemical, fluorescence; Plasmodium falciparum apicoplast DNA polymerase (apPOL); Recombinant Pf-apPOL, molecular beacon fluorescence, 1.5 h; inhibition, % at 10 µM; 210,000 tested, 0.25% active; AID 1794808, 2022
An asterisk follows results filed as active; / = no result shown. This is a sample that favours compounds with a hit; in the whole collection about 3.6% have one here. Cut-off read from the data, not from the text of the source: active = inhibition above about 50%; inactive = the rest.

SMILES	mHTT-CaM PPI inh	Pf apPOL block
Cc1nc(C)c(C(=O)OCc2cc(-c3ccc4c(c3)OCCO4)on2)s1	-13	-2
Cc1ccc2c(c1)NC(c1ccc([N+](=O)[O-])cc1)C1CC=CC21 (stereo not drawn)	43	-6
COc1ccc(CC(=O)Nc2ccc(Nc3ccccc3)cc2)cc1OC	62*	-7
CCc1cc(-c2n[nH]c(C)c2Oc2ccccc2)c(O)cc1O	81*	-10
CCCC1(C)N=C(c2ccc3c(c2)OCO3)CC(c2ccccc2O)N1 (stereo not drawn)	84*	-8
Cn1nc(C(=O)NCc2ccc(F)cc2)c2c1CCN(C(=O)c1ccco1)C2	18	-5
CSc1nnc2c(n1)OC(c1ccc(Br)cc1)N(C(C)=O)c1ccccc1-2 (stereo not drawn)	75*	-6
Cn1c(Cc2ccccc2)nnc1Sc1ccc([N+](=O)[O-])cc1S(=O)(=O)N1CCOCC1	11	2
CN(C)c1ccc(/C=C2\N=C(c3cccc([N+](=O)[O-])c3)OC2=O)cc1	-1	97*
Cc1cc(C)c(S(=O)(=O)Nc2ccc(N3CCCS3(=O)=O)cc2)cc1C	2	-3
CCCSc1nnc2c(n1)OC=Nc1ccccc1-2	2	-1
O=C(NCCCN1CCOCC1)C1CCc2sc(C(=O)N3CCCCCC3)cc2C1 (stereo not drawn)	4	0
CC(C)CC(=O)NCC#CCOc1ccc2c(c1)OCO2	4	-8
COc1ccc(C2Nc3ccc(Br)cc3C3C=CCC32)cc1[N+](=O)[O-] (stereo not drawn)	86*	-9
CCCc1nc2c(c(=O)n1CC(=O)NC(C)C)CCN(Cc1ccccc1)C2	3	-7
CCC[C@H]1[C@@H](OC(=O)NCc2cccc(C(F)(F)F)c2)CC[C@@]23CCCN2C(=O)CCC[C@@H]13	2	-2
O=C(COc1ccccc1)NC(c1ccc([N+](=O)[O-])cc1)c1cc(Cl)c2cccnc2c1O (stereo not drawn)	32	-8
CCc1ccc(C=C2Oc3cc(OCC(C)=O)ccc3C2=O)cc1	-1	3
CC(C)=CCOc1ccc2oc(=O)cc(-c3cc4ccccc4o3)c2c1	-8	-5
CC1(C)CC(=O)C2=C(C1)Nc1nc(-c3ccccc3)nn1C2c1ccc(Br)cc1 (stereo not drawn)	35	-3
O=C1C=CC(=O)C(c2cc(C(F)(F)F)ccc2Cl)=C1	60*	-3
COc1ccc(/C=C2\C(=O)NC(=O)N(c3ccc(Cl)cc3)C2=O)cc1OC	4	-2
CCN1CCC2(CC1)N=C(c1ccc(F)cc1)CC(c1cc(Cl)ccc1O)N2 (stereo not drawn)	28	3
Cc1ccc(NC(=O)C2CC(=O)N(c3ccccc3Cl)C2)cc1 (stereo not drawn)	-3	0
COc1ccccc1C1N(c2ccc(Cl)c(Cl)c2)C(=O)N2CCCN12 (stereo not drawn)	100*	-2
SMILES	mHTT-CaM PPI inh	Pf apPOL block
COC(=O)c1ccc(Oc2c(C)oc3c4c(ccc3c2=O)OCN(Cc2cccnc2)C4)cc1	0	0
COc1ccc(C2CC(C(F)(F)F)n3nc(C(=O)N(C)Cc4ccccc4)c(Cl)c3N2)cc1 (stereo not drawn)	89*	-4
CCOCCn1cnc2sc(C(=O)Nc3ccc4c(c3)OCO4)c(C)c2c1=O	2	-10
Cc1sc2ccn(Cc3ccc(F)cc3)c(=O)c2c1C(=O)N1CCCC(C)C1 (stereo not drawn)	66*	1
CCOc1c(O)ccc(C2Oc3ccccc3C3CC(c4cccs4)=NN32)c1[N+](=O)[O-] (stereo not drawn)	54*	-7
CC(C)CN1CCn2cc(C(=O)N3CCN(c4ccccc4F)CC3)nc2C1	38	-9
CCOC(=O)c1ccc(Oc2coc3c(CN4CCCCC4)c(O)ccc3c2=O)cc1	-1	-4
O=C(Oc1ccc2c(c1)OC(=CC1=Cc3ccccc3OC1)C2=O)c1cccs1	79*	-2
CCN(c1ccc(F)cc1)S(=O)(=O)c1ccc2[nH]cc(C(=O)N3CCOCC3)c(=O)c2c1	6	-10
Fc1ccc(Nc2nc(-c3ccccc3)cs2)cc1	30	1
CC(=O)N1CCc2ccccc2C1C(=O)N1CCN(c2ccc(C)cc2)CC1 (stereo not drawn)	44	-1
Cc1ccc(-c2ccc(C)cc2[N+](=O)[O-])c([N+](=O)[O-])c1	/	-1
N#Cc1c(SCC(=O)c2ccc(Cl)s2)sc2c(O)cc(=O)[nH]c12	63*	/
O=C(CSc1nccn1-c1cccc(Cl)c1)Nc1cccc(C(F)(F)F)c1	61*	-2
O=C(CCN1CCN(C2c3ccccc3-c3ccccc32)CC1)Nc1cccc(C(F)(F)F)c1	69*	0
CN(C)S(=O)(=O)N1CCN(c2nc3ccccc3o2)CC1	-3	/
CCCCOC(=O)C1C2C=CC3(CN(c4cccc(C)c4)C(=O)C13)O2 (stereo not drawn)	-8	1
Cc1c(Cl)cccc1N1CC(C(=O)O)CC1=O (stereo not drawn)	5	-9
Oc1ccccc1C(Nc1nccs1)c1ccc2cccnc2c1O (stereo not drawn)	100*	-9
CC1=C(C#N)C(c2cccnc2)C2=C(CC(c3ccc(Cl)cc3)CC2=O)N1 (stereo not drawn)	-4	1
CN1CCN(C(CNC(=O)NCc2ccccc2)c2ccc3c(c2)CCCN3C)CC1 (stereo not drawn)	37	-12
Cc1ccc(-n2c(SCC(=O)NCc3ccco3)nc3n[nH]c(C)c3c2=N)cc1C	49	2
O=C(NCCCn1ccnc1)c1ccc(C(=O)NCCCn2ccnc2)cc1	0	0
Cc1ccc2c(c1)N/C(=C(/C=C(\Cl)[N+](=O)[O-])[N+](=O)[O-])O2	45	-4
CCOc1ccc(C(=O)N2CCC(c3noc(-c4ccccc4C)n3)CC2)cc1OCC	11	-4
SMILES	mHTT-CaM PPI inh	Pf apPOL block
CCn1cc2c3c(cccc31)CN(C(=O)Nc1ccc(OC)cc1OC)CC2	27	-3
CCOc1ccc(C(=O)Nc2ccccc2N2CCOCC2)cc1Br	-10	-6
Cc1ccc(NC(=O)C2OC3OC(C)(C)OC3C3OC(C)(C)OC23)cc1 (stereo not drawn)	-2	-6
Cc1ccc(C(O)CNC(=O)C2c3ccccc3Oc3ccccc32)o1 (stereo not drawn)	-5	-6
Cn1c(SCC(=O)n2c3c(c4ccccc42)CCCC3)nnc1-c1ccc(N)cc1	16	-3
CCC1=NN(C(=O)c2ccccc2O)C(O)(c2ccc(Br)cc2)C1 (stereo not drawn)	91*	-2
COc1cc(C=O)ccc1OCCN1CCOCC1	1	-7
CCOc1ccccc1CNC(=O)C1CCN(c2cncnc2N2CCOCC2)CC1	12	-4
OC(COCCC12CC3CC(CC(C3)C1)C2)CN1CCN(Cc2ccccc2)CC1 (stereo not drawn)	57*	-1
CCn1c(=O)c(NCCCN2CCCc3ccccc32)nc2ccncc21	67*	0
CCOc1cccc2c1OC1(CCCCC1)N1N=C(c3cccs3)CC21 (stereo not drawn)	22	-21
O=C(O)C1CCC1C(=O)N1CCN(c2ccc([N+](=O)[O-])cn2)CC1 (stereo not drawn)	/	-7
COc1cc(OC)c2c(C)cc(=O)oc2c1C(CCN1CCCC(C)C1)c1ccc(N(C)C)cc1 (stereo not drawn)	79*	-8
CC1CCN(S(=O)(=O)N2CCC(C(=O)NCCc3ccc(Cl)cc3)CC2)CC1	9	-9
Cc1ccc(S(=O)(=O)Nc2ccccn2)cc1	-8	-8
